Pol kappa inh – blocks human DNA polymerase kappa activity | Q9UBT6 | hit rate 0.53% among 400,000 | purified Pol kappa, fluorescent DNA synthesis assay, 10 min | Potency, µM (top dose mostly 107 µM), for inactives: at the top dose activity, negative = inhibition, actives largely listed as inhibitors; note: potency is the fitted concentration of half-maximal effect; % is set by controls: 0 for no effect and ±100 for the full control effect
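First, compounds were pin-transferred onto 10 nM Pol kappa. After 15 min at room temperature, substrate was added to 50 nM final. Fluorescence was then measured kinetically at 0 and 10 min.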
POLB inh – inhibitors of human DNA polymerase beta; hit rate 1.3% among 340,000; Pol beta primer extension/strand displacement, fluorescence kinetic; Potency, µM (top dose mostly 114 µM), for the others: top-dose activity change, negative = inhibition, hits mostly inhibitors; P06746; note: potency is the fitted concentration of half-maximal effect; % is set by controls: 0 for no effect and ±100 for the full control effect
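Reaction started by 50 nM substrate onto compound-treated Pol beta (10 nM, 15 min preincubation, room temperature); plates read at 0 min and 10 min. Normalized concentration-effect data fitted by four-parameter Hill equation.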
Pol eta inh – inhibitors of human DNA polymerase eta | Q9Y253 | Potency, µM (titrated, usually from 114 µM), for the others: at the top dose activity change, negative = inhibition, actives largely listed as inhibitors | hit rate 1.2% among 390,000 | recombinant Pol eta, fluorescent DNA replication assay; note: potency is the fitted concentration of half-maximal effect; % is set by controls: 0 for no effect and ±100 for the full control effect
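Pol eta (10 nM) was preincubated with compounds for 15 min at room temperature, after which fluorescent replication substrate (50 nM final) was added to start the reaction. Fluorescence was read kinetically at 0 and 10 min.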
Pol iota inh – blocks human DNA polymerase iota activity; Q9UNA4; AID 588590; Potency, µM (top dose mostly 115 µM), for the others: top-dose activity, negative = inhibition, actives largely listed as inhibitors; hit rate 1% among 390,000; Pol iota fluorescent replication assay, 10 min; note: potency is the fitted concentration of half-maximal effect
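Pol iota at 10 nM preincubated 15 min with compounds at room temperature; reaction started with fluorescent substrate, 50 nM final. Fluorescence read kinetically at 0 and 10 min; buffer-only wells as negative control.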
ALOX12 inh – ALOX12 (human) lipoxygenase inhibition; hit rate 1.1% among 580,000; Potency, µM (series often up to 108 µM), for the others: at the top dose activity change, negative = inhibition, hits mostly inhibitors; AID 1671190; purified 12hLO, xylenol orange hydroperoxide absorbance; P18054; note: potency is the fitted concentration of half-maximal effect; % is set by controls: 0 for no effect and ±100 for the full control effect
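Hydroperoxide product was detected by ferrous iron/xylenol orange as the 573 to 405 nm absorbance ratio. Arachidonic acid at 40 uM (final) was turned over for 30 min at room temperature by 150 nM human 12hLO, pH 7.0 Hepes buffer, after 15 min compound preincubation.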
PI5P4K alpha inh – inhibitors of human PI5P4K alpha. P48426. PI5P4Kalpha enzyme, ADP-Glo luminescence, 60 min; hits give low values. max response, %. hit rate 1.2% among 330,000; active = max response of -50% or lower; inconclusive = between -30% and -50%; inactive = -30% or higher; note: value at the top dose of about 77 µM; % is set by controls: 0 for no effect and ±100 for the full control effect
Target sequence (P48426 whole entry, looked up): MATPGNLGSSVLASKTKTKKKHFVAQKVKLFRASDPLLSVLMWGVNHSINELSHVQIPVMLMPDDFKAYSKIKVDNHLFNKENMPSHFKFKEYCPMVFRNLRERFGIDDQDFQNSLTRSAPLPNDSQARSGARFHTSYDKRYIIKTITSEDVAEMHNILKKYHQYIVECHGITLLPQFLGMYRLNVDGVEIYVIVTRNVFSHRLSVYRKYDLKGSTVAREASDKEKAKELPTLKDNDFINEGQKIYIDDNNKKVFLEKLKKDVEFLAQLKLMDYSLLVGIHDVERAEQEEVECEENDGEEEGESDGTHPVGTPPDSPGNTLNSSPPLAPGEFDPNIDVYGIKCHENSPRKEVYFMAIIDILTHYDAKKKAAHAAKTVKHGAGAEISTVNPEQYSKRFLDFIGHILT
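Controls without substrate or without enzyme flank wells where PI5P4Kalpha converts substrate using 5 microM ATP (final). Incubation lasts 60 minutes at room temperature; ADP formed is read by ADP-Glo luminescence.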
The depositor's hits bear a star; ? = inconclusive; · = no result shown; [ ] = dose if it differs, or a comment. Compounds with a hit are over-represented: about 2.9% of the library has one in this group of screens. Unless noted, calls come from the whole dose curve; as a rule, active = well fitted inhibition curve with a large enough effect; inconclusive = small, poorly fitted or top-dose-only effect, or another doubt; inactive = no such curve, though single readings can be large or run the other way.

SMILES | Pol kappa inh | POLB inh | Pol eta inh | Pol iota inh | ALOX12 inh | PI5P4K alpha inh
O=C(NCCc1ccc(Cl)cc1)Nc1ccc(Cl)cc1F | · | · | · | · | -25.8% | ·
Cn1nc(C(=O)N2CCCC(CN3CCCC3)CC2)c2ccccc21 (centres undefined) | · | · | · | · | 88.4% | ·
NNc1cccc2ncccc12 | · | · | · | · | 3.55µM* | ·
COc1ccc(C(NC(=O)c2nc(-c3ccccc3)oc2C)c2ccccc2)cc1 (centres undefined) | · | · | · | · | -30.0% | ·
CC(NCc1nc2c([nH]1)c(=O)n(C)c(=O)n2C)c1ccccc1 (centres undefined) | · | · | · | · | -4.0% | ·
CN(C)c1cccc(-c2cnc(Nc3cccnc3)c3c2CCO3)c1 | · | · | · | · | 9.0%[176 µM] | ·
COc1ccc2c(=O)c(-c3ccccc3)coc2c1C | · | · | · | · | 31.6µM* | ·
O=C(N/N=C/C(Br)=C/c1ccccc1)c1n[nH]c2c1CCC2 | ? | 3.0% | ? | 3.55µM* | · | ·
O=C(/C=C/c1ccco1)N1CCC(Cc2ccccc2)CC1 | ? | ? | ? | 39.8µM* | 13.1% | -56.6*
COc1cccc(-c2noc(-c3cc4ccccc4oc3=O)n2)c1OC | 1.2% | 17.9% | -7.3% | 70.8µM* | 13.3% | ·
C=CCc1cccc(CNc2nc3ccccc3n2C)c1O | -19.8% | 4.0% | -28.6% | 25.1% | 31.6µM* | 23.1
COc1ccc(CN(C(=O)c2ccco2)c2ccccc2)cc1 | -11.0% | 7.6% | -2.4% | -4.4% | 1.0% | -1.8
CCOc1[nH]c(/N=C/c2ccco2)c(C#N)c1C#N | ? | 12.1% | 14.1µM* | ? | 17.8µM* | ?
Cc1cccc2[nH]c(C(=O)O)cc12 | · | · | · | · | -4.8% | ·
CC(C)c1ccc(NC(=O)COC(=O)c2cc(=O)c3ccccc3o2)cc1 | · | · | · | · | -3.8% | ·
Cc1oc2ncnc(N3CCC(C(=O)Nc4ccc(Cl)cc4F)CC3)c2c1C | · | · | · | · | 6.5% | ·
COc1cccc(/C(O)=C2/C(=O)C(=O)N(Cc3cccnc3)C2c2ccco2)c1 (centres undefined) | -8.4% | ? | 0.5% | ? | ? | ·
CN(C)CCCNS(=O)(=O)c1ccc(N2CCN(Cc3ccc4c(c3)OCO4)CC2)c([N+](=O)[O-])c1 | 3.3% | 27.5% | 4.5% | 15.1% | 2.82µM* | -10.5
O=C(O)c1ccc2c(c1Nc1ccccc1)C(=O)c1ccccc1C2=O | -12.3% | -11.5% | ? | 41.6% | 90.1% | -54.1*
NC(=O)CCN1CCN(S(=O)(=O)c2cc(F)ccc2F)CC1 | · | · | · | · | 72.8% | ·
COCCCNC(=O)c1cccn2c(=O)c3cc4ccccc4cc3nc12 | -12.2% | 2.5% | ? | 18.4% | 3.6% | ·
Cc1ccc(OCC(=O)N/N=C/C=C/c2ccco2)cc1 | ? | -27.3% | 17.8µM* | 15.8µM* | ? | -63.8*
Cc1ccc(-c2nc(SCC(=O)N(C)c3c(N)n(Cc4ccccc4)c(=O)[nH]c3=O)n[nH]2)cc1 | -3.5% | 89.1µM* | -23.1% | 31.3% | 389.0% | 0.0
CN1CCC(NC(=O)c2cc(Cl)cc(Cl)c2)CC1 | · | · | · | · | 4.6% | ·
CCSc1n[nH]c(=S)s1 | 1.2% | -15.0% | -17.3% | 49.9% | 44.7µM* | ?
SMILES | Pol kappa inh | POLB inh | Pol eta inh | Pol iota inh | ALOX12 inh | PI5P4K alpha inh
CCOC(=O)C1=C(CSc2nc3c(cc2C#N)CN(C)CC3)OC(N)=C(C#N)C1c1ccc(Cl)cc1 (centres undefined) | ? | 18.5% | ? | ? | -6.7% | ?
O=C(CCSC1=NCCCN1)c1ccc(F)cc1 | -2.2% | · | 3.0% | -2.5% | 44.7µM* | -10.9
Oc1ccccc1C=NC1=NN(c2cccc(C(F)(F)F)c2)CC1 | -10.5% | -18.2% | -19.8% | 28.7% | ? | ·
COc1ccc(/C=C/C(=O)NCC2COc3ccccc3O2)cc1OC (centres undefined) | -3.9% | -26.6% | -12.4% | 55.5% | 3.3% | 0.3
N/C(=N\OC(=O)c1ccccc1Cl)c1ccccc1 | 0.0% | 1.6% | 7.9% | 13.9% | 11.4% | ·
COc1ccc(Cc2nc(P(=O)(OC)OC)c(NCc3cccnc3)o2)cc1 | · | · | · | · | -4.6% | ·
COc1ccc(CCNC(=O)c2cc3c(=O)n4ccccc4nc3n(CCCN3CCOCC3)c2=N)cc1 | 7.4% | -24.5% | -6.9% | 26.6% | -12.0% | -5.3
O=C(Nc1nc2c(F)cc(F)cc2s1)c1ccc(S(=O)(=O)N2CCc3ccccc32)cc1 | -11.0%[60.1 µM] | 31.6µM* | -10.7% | ? | -26.2% | ·
C=CCc1cccc(CNc2cnc3ccccc3c2)c1O | -23.9% | -15.6% | -10.7% | 58.1% | 7.94µM* | 0.0
Nc1nc(N)c2cc([N+](=O)[O-])ccc2n1 | -15.9% | · | -13.2% | 92.4% | -12.8% | -21.8
COc1cc(/C=N/Nc2ccc(Cl)c(C(=O)O)c2)ccc1OC(=O)c1cccs1 | -12.4% | ? | 79.4µM* | 80.1% | ? | 6.5
O=C(N[C@@H]1CN(Cc2ccc3cc[nH]c3c2)C[C@H]1CO)c1ccccc1 | · | · | · | · | 28.2µM* | ·
C[C@H]1COC(=O)[C@H](NC(=O)OCC2c3ccccc3-c3ccccc32)C/C=C\C[C@H](CC(=O)N(CCO)Cc2ccccc2)C(=O)N1 | -7.5% | · | 1.7% | -21.0% | 39.8µM* | -12.9
COc1cc(/C=C2/C(=N)N3N=C(CC(=O)N4CCOCC4)SC3=NC2=O)ccc1OCc1ccc(F)cc1 | ? | -1.7% | ? | ? | -15.7% | -21.7
O=S(=O)(c1ccc2c(c1)OCCO2)c1nc(-c2ccccc2)oc1NCCN1CCOCC1 | · | · | · | · | 25.1µM* | ·
CC(C)CNC(=O)COC(=O)c1c2c(nc3ccccc13)/C(=C/c1cccs1)CC2 | -7.6% | 17.8µM* | ? | ? | -23.8% | -19.7
COc1ccnc(N2CC[C@H](c3nnc(-c4ccc(C)cc4)o3)C2)n1 | · | · | · | · | 3.9%[176 µM] | ·
CCN(CC)CCCC(C)Nc1cc(/C=C/c2ccccc2Cl)nc2cc(Cl)ccc12 (centres undefined) | 1.7%[19.4 µM] | · | · | 70.8µM* | · | ·
Cc1ccccc1CSc1nnnn1-c1ccc(C(N)=O)cc1 | -7.4% | -13.5% | -22.0% | 134.9% | 15.0% | 4.2
Cc1cccc(Nc2nc(-c3cc4ccccc4oc3=O)cs2)c1 | · | · | · | · | 39.8µM* | ·
CCc1ccc(NC(=O)CSc2nc(-c3ccc(C)cc3)nc3c2Cc2c(CO)cnc(C)c2O3)cc1 | -4.7% | 50.1µM* | ? | ? | -27.4% | ·
COc1cccc([S+](=O)([O-])N2CCn3c(nn(-c4cccc(Cl)c4)c3=O)C2)c1 | · | · | · | · | 6.31µM* | ·
CC(C)c1ccc(CNCCCSc2ncccn2)cc1 | 8.1% | 8.4% | -6.8% | 8.0% | 25.1µM* | -3.0
